High-throughput results deposited in PubChem by The Scripps Research Institute Molecular Screening Center.
rat GALR2 agon: agonists of rat galanin receptor 2 (GALR2); AID 833; O08726; cell-based GALR2 agonist screen; activation, % at 10 µM; actives 0.5% (n = 16,000); in the data active = activation above about 15%
TLR4-MyD88 inh: inhibitors of human TLR4-MyD88 binding | O00206 | Cell-based TLR4-MyD88 binding inhibition assay | inhibition, % at 10 µM | actives 0.06% (n = 16,000); in the data active = inhibition above about 45%
S1P1 agonist: S1P1 (human) receptor agonism; activation, % at 4.5 µM; AID 1044; actives 1.5% (n = 16,000); S1P1 agonist cell-based reporter assay; P21453; in the data active = activation above about 80%
Target sequence (P21453 whole entry, looked up): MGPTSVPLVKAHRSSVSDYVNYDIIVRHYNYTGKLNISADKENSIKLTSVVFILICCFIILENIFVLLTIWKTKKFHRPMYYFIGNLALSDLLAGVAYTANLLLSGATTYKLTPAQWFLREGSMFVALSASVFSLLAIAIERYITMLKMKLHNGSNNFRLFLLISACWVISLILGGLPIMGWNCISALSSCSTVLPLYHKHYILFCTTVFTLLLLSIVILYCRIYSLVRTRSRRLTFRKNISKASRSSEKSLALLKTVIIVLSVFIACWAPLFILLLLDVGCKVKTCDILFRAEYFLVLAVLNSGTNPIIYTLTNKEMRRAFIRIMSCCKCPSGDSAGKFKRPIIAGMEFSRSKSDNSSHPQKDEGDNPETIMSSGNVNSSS
NOTCH ag: NOTCH pathway agonism | actives 0.4% (n = 15,000) | NOTCH signaling luciferase reporter cells, luminescence | AID 434982 | activation, % at 2.5 µM; in the data active = activation above about 2.2%
Hits are given with their value; 0 = inactive; - = no result given. Compounds with a hit are over-represented: about 2.6% of the library has one in this group of screens.

SMILES	rat GALR2 agon	TLR4-MyD88 inh	S1P1 agonist	NOTCH ag
Cc1[nH]n(C)c(=O)c1N=Nc1ccc(C(C)C)cc1	0	0	102	-
CCC/C(O)=C(\C=N\c1ccc(C(=O)OC)o1)C(=O)OCC	0	0	83	0
CC(=O)/C(=C\N(C)C)SCc1ccccc1C	0	0	97	-
FC(F)(F)c1cc(N=NN2CCOCC2)cc(C(F)(F)F)c1	0	0	0	-
N#C/C(=N\Nc1cccc(C(F)(F)F)c1)S(=O)(=O)c1ccsc1	0	0	97	0
O=S(=O)(c1cc(Br)c(Br)s1)N1CCCCC1	0	0	0	0
Clc1ccc(CSc2nnc(-n3cccc3)s2)cc1	0	0	80	0
COc1cc(OCc2ccccc2)ccc1CN1CCN(Cc2ccccc2)CC1	0	0	0	0
CCOC(=O)c1cnn(-c2nc(-c3ccccc3)cs2)c1C(F)(F)F	0	0	82	0
O=C(Oc1ccc(Cl)cc1Cl)c1csnn1	0	0	0	0
Cn1cnc([N+](=O)[O-])c1NCCN1CCNC1=O	0	0	0	0
COc1ccc(/C(C)=N/O)cc1CN1CCCC1	0	0	0	0
COc1ccc(OC)c(/C=C(\C#N)C(N)=O)c1	0	0	92	0
S=C(N/N=C/c1ccco1)NC1CC2CCC1C2 (stereo not drawn)	0	0	0	0
N#C/C(=C\c1ccc(C#Cc2ccccc2)s1)C(=O)c1ccco1	16	0	0	0
CN1CN=C(SCc2ccc(Cl)cc2Cl)NC1	0	0	0	0
Cc1nnsc1C(=O)Nc1ccc(-n2nc(C(F)(F)F)cc2-c2cccs2)cc1	0	0	0	0
COc1ccc(S(=O)(=O)N(CCC#N)CC2CCCO2)cc1OC (stereo not drawn)	0	0	0	0
COc1ccc(OC)c(NC(=O)C(=O)NC2CC(C)CC(C)(C)C2)c1 (stereo not drawn)	0	0	0	0
O=S(=O)(c1ccc(Cl)s1)N1CCN(C(c2ccccc2)c2ccccc2)CC1	0	0	0	6.4
Cc1c(S(=O)(=O)c2ccc(Cl)cc2)csc1C(=O)Nc1ccc(F)cc1F	22	0	0	0
O=S(=O)(Nc1ccc(F)c(Cl)c1)c1cc(Br)c(Br)s1	0	0	90	0
S=C(NNc1c(Cl)cncc1Cl)Nc1ccc(Cl)cc1Cl	0	0	119	0
Cc1cc(-c2noc(-c3ccccc3)n2)no1	0	0	0	0
O=C(Oc1cccc2c1CCC2=O)c1ccccc1	0	0	0	-
SMILES	rat GALR2 agon	TLR4-MyD88 inh	S1P1 agonist	NOTCH ag
Cc1nc(C(=O)NCC(=O)c2cccc(Cl)c2)c(C(F)(F)F)o1	0	0	92	0
FC(F)(F)c1cc(-c2ccc(Cl)cc2)nc2cc(-c3ccccc3)nn12	0	0	0	0
Cc1nnc(SCc2ccc([N+](=O)[O-])cc2)s1	0	0	0	0
c1ccc(-c2nc(-c3ccc(-c4ccon4)s3)no2)cc1	0	0	87	0
Cc1nn(-c2ccccc2)cc1/C=N/NC(=O)Cc1ccccc1	0	0	0	0
Cc1noc(-c2c(C)noc2C)c1C(=O)NNC(=O)c1c(F)cccc1Cl	0	0	0	0
OCCCNNC(=S)Nc1ccc(Cl)cc1Cl	0	0	0	0
COc1ccc(OC)c(NC(=O)c2ccccc2NC(=O)c2ccccc2)c1	0	0	0	0
O=c1[nH]c2ccccc2nc1-c1c[nH]c2ccccc12	82	0	0	0
N#CCCN(Cc1cccs1)C(=O)Nc1cccc(C(F)(F)F)c1	42	0	0	0
CC(=O)Nc1ccc(/C=C/[N+](=O)[O-])cc1	0	0	0	0
CSc1nnc(-c2sc3nc(C)cc(C)c3c2N)n1Cc1ccccc1	29	0	0	0
O=C(NC1Cc2ccccc2C1)c1ccc(Cl)cc1	0	0	0	0
CC(=O)Nc1ccccc1-c1nnc(-c2ccc(C(C)(C)C)cc2)o1	0	0	104	0
Cc1nc(CSc2n[nH]c(-c3ccc(C(C)(C)C)cc3)n2)cs1	0	0	0	0
Oc1c(Cl)cc(Cl)cc1/C=N/NC(=S)NC1CC2CCC1C2 (stereo not drawn)	51	0	0	-
O=S(=O)(Nc1cc(C(F)(F)F)ccc1F)c1cc(C(F)(F)F)ccc1Cl	0	0	85	0
COc1ccccc1NC(N)=S	0	0	0	4.8
COC(=O)c1ccc(/N=C/N(C)C)o1	0	0	0	0
COC(=O)Cc1ccccc1Sc1ccccc1[N+](=O)[O-]	0	0	0	0
CC(C)(C)c1cc(C(=O)NCc2ccc(C#N)cc2)n(Cc2ccccc2)n1	0	0	0	0
N#Cc1cccc(NCCN2CCNC2=O)n1	47	0	0	0
COc1ccc(N=Nc2cc(C)c(O)c(CN3CCCCC3)c2)cc1	0	0	101	0
COc1ccccc1CNc1n[nH]c(=S)s1	0	0	0	0
OC[C@@H](O)[C@H](O)[C@H](O)[C@@H](O)C(SCc1ccccc1)SCc1ccccc1	0	0	103	0
SMILES	rat GALR2 agon	TLR4-MyD88 inh	S1P1 agonist	NOTCH ag
CN(C)/C=C/C(=O)c1ccc([N+](=O)[O-])cc1Cl	0	0	0	0
COc1cccc(N2CC(=O)N(/N=C/c3ccccn3)CC2=O)c1	0	0	0	0
COc1cccc(N2CC(=O)Nc3c(sc4nc(C)cc(C)c34)C2=O)c1	0	0	0	0
CCN1CCCC1CNC(=O)NC(=O)c1ccc([N+](=O)[O-])cc1 (stereo not drawn)	0	0	85	0
N#C/C(N=Cc1ccc(Cl)cc1)=C(\C#N)NC(=O)Nc1ccc(OC(F)(F)F)cc1	0	0	100	0
O=C(Oc1cccc2c1C(=O)C=CC2=O)c1ccccc1	0	0	102	0
FC(F)(F)c1cc(-c2nsc(N3CCOCC3)n2)cc(C(F)(F)F)c1	22	0	0	0
Cc1nc2ccccc2[nH]c1=O	0	0	0	0
O=c1c2ccccc2sc2c(O)ccc(Cl)c12	0	0	0	0
O=C(CC(=O)Nc1ccccc1OC(F)(F)F)Nc1ccccc1OC(F)(F)F	0	0	0	0
O=S(=O)(c1cc(Br)c(Cl)s1)N1CCC(Cc2ccccc2)CC1	0	0	0	0
Cc1noc(C)c1-c1nc(COc2ccc(/C=C(/C#N)S(C)(=O)=O)cc2)no1	0	0	0	0
O=c1c2cccc3cccc(sc4cccc5cccc1c54)c32	0	0	0	0
O=C(O)CSCC(=O)Nc1cccc2c1CCCC2	24	0	0	0
N#CCCN(Cc1cccs1)C(=O)c1cccs1	0	0	0	0
CCOC(=O)c1cnn(C(=O)c2cnn(-c3ccc([N+](=O)[O-])cc3)c2C(F)(F)F)c1C(F)(F)F	0	0	0	0
CCOC(=O)c1csc(CS(=O)(=O)Cc2ccco2)n1	0	0	0	0
CSC(=N)n1nc(SC)nc1N	0	0	0	2.8
CC(C)(C)c1cc(C(=O)NNC(=S)Nc2ccccc2)n(Cc2ccc(Cl)cc2Cl)n1	0	0	101	0
CN(C)/C=C/C=c1/c(=O)c2cccc3cccc1c32	0	0	102	0
COc1cc(C(=O)NC2CC(C)CC(C)(C)C2)cc(OC)c1OC (stereo not drawn)	0	0	109	0
O=[N+]([O-])c1c(N2CCOCC2)ccc2nsnc12	55	0	0	0
O=[N+]([O-])c1ccc(S(=O)(=O)c2cc(Cl)ccc2Cl)[n+]([O-])c1	0	0	0	3.6
COC(=O)CSCC(=O)Nc1ccsc1C(=O)OC	0	-	0	0
FC(F)(F)c1cc(-c2cccs2)nc2cc(-c3cccs3)nn12	30	0	0	0
